From PubChem
A selection: hits, their analogues and other compounds. The true share with any hit is near 21%.
D3 antag: qHTS of D3 Dopamine Receptor Antagonist: qHTS; D3R cells, DiscoveRx beta-arrestin luminescence, antagonist mode; hits give low values; D(3) dopamine receptor (Homo sapiens), P35462; max response, negative = inhibition, %; 2.5% of 360,000 active; in the data active means max response below about -50%; inconclusive means no clear call, values can overlap the other calls
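Cells plated overnight at 1500 cells/well, then exposed to library compounds with dopamine controls for 90 minutes at 37 degrees C. DiscoveRx reagent added for 30–60 minutes at room temperature; luminescence read, quantitative HTS format.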
TDP1 cell CPT: qHTS for Inhibitors of human tyrosyl-DNA phosphodiesterase 1 (TDP1): qHTS in cells in presence of CPT | chicken DT40 Tdp1-/-;hTDP1 cells + 20 nM CPT, ATP luminescence, 48 h | 12% of 420,000 active | Potency, µM (series often up to 46.2 µM), hits mostly inhibitors | AID 686979, 2013; further: nearly all actives have a fitted effect of over 55% in size
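Chicken DT40 Tdp1-/- cells stably complemented with human TDP1 were seeded at 400 cells/well in medium containing 20 nM camptothecin, exposed to pin-transferred compounds, and grown at 37 °C for at least 48 hr. Viability was read as ATP luminescence.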
ClpP mod: qHTS Assay for Activators of ClpP; purified B. subtilis ClpP, FRET peptide cleavage, 20 min; 1.9% of 340,000 active; Potency, µM (series often up to 57.5 µM); AID 651965, 2013; active means well fitted falling curve with a large enough effect; inconclusive means small, poorly fitted or top-dose-only effect; inactive means no such curve, though single readings can be large or run the other way; further: the source files actives as falling curves though it sought activators and does not explain the sign; nearly all actives have a fitted effect of over 65% in size
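ClpP 10 microg/mL final, pH 8 Tris/KCl buffer with BSA, glycerol, Tween-20; compound pinned in; FRET-FV substrate; RT 20 min; Ex320/Em430; ΔFRET vs ADEP 5.8 microM, DMSO, no enzyme.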
DT40 TDP1 no CPT: qHTS for Inhibitors of human tyrosyl-DNA phosphodiesterase 1 (TDP1): qHTS in cells in absence of CPT | DT40 Tdp1-/- hTDP1 cells, no CPT, ATP luminescence, 48 h | Potency, µM (highest dose often 46.2 µM), usual class: inhibitors | 15% of 420,000 active; further: nearly all actives have a fitted effect of over 55% in size
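Stably hTDP1-transfected Tdp1-null chicken DT40 cells were treated with library compounds minus camptothecin and grown for at least 48 hr at 37 °C, after which cellular ATP was quantified by luminescence.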
DRD3 agonist: qHTS of D3 Dopamine Receptor Agonist: qHTS; max activation, %; D3R DiscoveRx beta-arrestin cells, luminescence, 90 min; 0.58% of 410,000 active; in the data active means max activation above about 30%
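Agonist mode: compounds and dopamine controls were applied to plated cells for 90 min at 37 degrees C after an overnight attachment at 1500 cells/well. Luminescent read-out followed 30 - 60 minutes at room temperature with DiscoveRx detection reagent.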
IL-1B inflam inh: qHTS for Inhibitors of Inflammasome Signaling: IL-1-beta AlphaLISA Primary Screen. THP-1 LPS/ATP IL-1B secretion, AlphaLISA, 16 h; hits give low values. activity change, % at 57.5 µM. 4.7% of 360,000 active. AID 743279, 2014; in the data active means activity change below about -50%; inconclusive means mostly about -30% to -49%
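THP-1 cells pretreated 1 hr with compounds (up to 57.5 uM final), then stimulated with LPS (250 ng/mL final) plus ATP (1.25 mM final); secreted IL-1B measured by AlphaLISA after 16 hr, decreased signal indicating inhibition.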
Each line names hits and unclear results; the compound was inactive in the other large screens. Unless noted, the call rests on the fitted dose curve; in most records, active means well fitted inhibition curve with a large enough effect; inconclusive means small, poorly fitted or top-dose-only effect; inactive means flat fitted curve, though single readings scatter.

Cc1cc(C)c2nc(C(F)(F)F)nc(N3CCN(C(=O)c4ccco4)CC3)c2c1	TDP1 cell CPT 26µM, DT40 TDP1 no CPT inconclusive, IL-1B inflam inh inconclusive
N#Cc1ccc(-c2ccccc2)nc1Sc1ccc(F)cc1	none
COc1ccc(OC)c(-c2cc(Cl)c3c(c2)CC(CNC(=O)[C@@H]2CCCN2C(C)=O)O3)c1 (some centres undefined)	none (no result: D3 antag, ClpP mod, DRD3 agonist, IL-1B inflam inh)
COc1ccc2nccc(/C=C/c3ccc(N(C)C)cc3)c2c1	TDP1 cell CPT inconclusive, DT40 TDP1 no CPT 11µM (no result: D3 antag, DRD3 agonist, IL-1B inflam inh)
Nc1ncc(Br)cc1S(=O)(=O)NCCC(=O)Nc1cccc(Cl)c1	IL-1B inflam inh -61
O=C(c1cc(COc2c(F)cccc2F)on1)N1CC[C@@H]2CCCC[C@H]2C1	DT40 TDP1 no CPT inconclusive
Cc1nc(N2CCN(Cc3ccc4c(c3)OCO4)CC2)nc2c1C(=O)CC(c1ccco1)C2 (centres undefined)	D3 antag -72, TDP1 cell CPT inconclusive, DT40 TDP1 no CPT inconclusive
CC(C)NC(=O)N1CC[C@@]2(CCCN(S(=O)(=O)c3ccccc3)C2)C1	none (no result: D3 antag, ClpP mod, DRD3 agonist, IL-1B inflam inh)
Cc1cc(C)c2nc(/N=C(\N)NC(=O)Nc3ccccc3)nc(C)c2c1	TDP1 cell CPT 23.1µM, ClpP mod inconclusive, DT40 TDP1 no CPT 18.4µM
CN1CCN(c2ccccc2/C=C2/C(=O)Nc3ccccc32)CC1	D3 antag inconclusive, TDP1 cell CPT inconclusive, DT40 TDP1 no CPT inconclusive, IL-1B inflam inh inconclusive
Nc1c(Br)c(=O)[nH]c(=O)n1-c1ccc(F)cc1	DT40 TDP1 no CPT 23µM (no result: ClpP mod)
OCCC1CN(Cc2cccn2-c2nccs2)CCN1Cc1ccc(F)c(F)c1 (centres undefined)	TDP1 cell CPT 13µM, DT40 TDP1 no CPT 18µM (no result: ClpP mod)
CCC(c1nnnn1-c1ccc2c(c1)OCCO2)N1CCN(c2ccccn2)CC1 (centres undefined)	none
COc1ccc2c(c1)c1c(c(=O)n(Cc3ccccc3)c(=O)n1CC(=O)Nc1ccccc1OC)n2C	ClpP mod 20µM (no result: D3 antag, IL-1B inflam inh)
O=C(NC(c1ccccc1)c1ccc2ccccc2n1)C1CCN(Cc2cccc(C(F)(F)F)c2)CC1 (centres undefined)	D3 antag -63, TDP1 cell CPT 7.3µM, DT40 TDP1 no CPT 6.5µM, IL-1B inflam inh inconclusive
CC(C)C(NC(=O)c1ccc(C(C)(C)C)cc1)C(=O)NCC1(N(C)C)CCCCC1 (centres undefined)	TDP1 cell CPT inconclusive, DT40 TDP1 no CPT inconclusive (no result: ClpP mod)
CCOC(=O)c1c(-c2ccccc2)csc1NC(=O)CSc1nc(C)cc(C)n1	TDP1 cell CPT inconclusive, DT40 TDP1 no CPT 23µM
Cc1cc(CC(C)C)n(-c2nc3ccccc3c(=O)n2OCC(=O)N(C)C)n1	none
COc1ccc(N2CCN(c3c(S(=O)(=O)c4ccccc4)cnc4ccc(OC)cc34)CC2)cc1	TDP1 cell CPT 23µM, DT40 TDP1 no CPT 18µM
C=CCOn1c(=O)c(-c2ccc(F)cc2)[n+]([O-])c2ccccc21	none
CCOCCCNC(=O)Cn1nc(Cc2ccncc2)c2ccccc2c1=O	none (no result: ClpP mod)
CCOC(=O)CC(=O)NC1(Cc2ccc(O)cc2)CCCCC1	none
CC(=O)NCCNC(=O)c1ccc(NC2=NC3CS(=O)(=O)CC3S2)cc1 (centres undefined)	none (no result: ClpP mod)
CC(C)Cc1nnc(NC(=O)C23CC4CC(CC(C4)C2)C3)s1	TDP1 cell CPT inconclusive, DT40 TDP1 no CPT 18µM
CCn1cc(CN2CCN(Cc3ccsc3)C(CCO)C2)cn1 (centres undefined)	IL-1B inflam inh inconclusive (no result: ClpP mod)
C[C@]12CCC3c4ccc(O)cc4CCC3C1CC(O)C2O (some centres undefined)	none (no result: D3 antag, ClpP mod, DRD3 agonist, IL-1B inflam inh)
CC(=O)SC(C[N+](=O)[O-])c1cn(C(C)=O)c2ccccc12 (centres undefined)	TDP1 cell CPT 4.6µM, ClpP mod inconclusive, DT40 TDP1 no CPT 2.9µM, IL-1B inflam inh -82
COc1ccc(C(=O)NCC(c2ccc(N(C)C)cc2)N2CCCC2)c(OC)c1 (centres undefined)	TDP1 cell CPT inconclusive, DT40 TDP1 no CPT 13µM (no result: D3 antag, IL-1B inflam inh)
CC(=O)c1c(C)[nH]c(C(=O)CSc2nnc(-c3ccccc3)o2)c1C	TDP1 cell CPT 16µM, DT40 TDP1 no CPT 15µM
COc1ccc(F)cc1C(=O)C1CCCN(Cc2cccn2-c2cccnc2)C1 (centres undefined)	D3 antag -95.5, TDP1 cell CPT inconclusive, DT40 TDP1 no CPT 20.6µM
Clc1ccc(OCc2nc3ccccc3[nH]2)cc1	DT40 TDP1 no CPT inconclusive, IL-1B inflam inh -51 (no result: ClpP mod)
COc1cc2c(cc1NC(=O)COc1ccc(Cl)cc1Br)oc1ccccc12	none (no result: D3 antag, IL-1B inflam inh)
Cc1cc(S(=O)(=O)N(Cc2ccc(F)cc2)CC2CCCO2)ccc1-n1cnnn1 (centres undefined)	none
COc1cc(OC)c2ccc(=O)oc2c1C(CC(=O)N1CCOCC1)c1ccc(N(C)C)cc1 (centres undefined)	none
COc1ccc(C=NNC(=O)CCCC(=O)NN=Cc2ccc(OC)c(O)c2)cc1O	none
Cc1ccc(C(=O)OCC(=O)NCc2ccccc2)cc1S(=O)(=O)N1CCCCC1	TDP1 cell CPT 15µM, DT40 TDP1 no CPT inconclusive
C(=C1c2ccccc2-c2ccccc21)c1ccncc1	TDP1 cell CPT inconclusive, DT40 TDP1 no CPT 23µM, IL-1B inflam inh -78
CCOC(=O)c1sc(=S)n(C)c1NC(=O)c1ccc(OC)cc1	TDP1 cell CPT 2.3µM, DT40 TDP1 no CPT 21µM
O=c1cc(CN2CCN(C/C=C/c3ccccc3)CC2)c2cc(O)c(-c3ccccc3)cc2o1	TDP1 cell CPT 18.4µM, DT40 TDP1 no CPT 18.4µM, IL-1B inflam inh inconclusive
Nc1ccc(C(=O)C(=O)c2ccc(N)cc2)cc1	none
COCCCNC(=O)Cn1cnc2c(OCc3ccccc3)ncnc21	none
Cc1cccc(OCc2nc3c4c(ncn3n2)-c2ccccc2CC42CCCC2)c1	TDP1 cell CPT inconclusive
C/C=C/c1cccc(-c2nc(C(=O)N3CCN(C)CC3)cc3c2[C@@H](CCO)N(C(=O)NC(C)C)C3)c1	none
O=S(=O)(c1ccccc1)N1CCN=C1SCc1ccc(Cl)c(Cl)c1	TDP1 cell CPT 13µM, DT40 TDP1 no CPT 18µM
CCCCC(=O)N/C(N)=N/c1nc2ccccc2o1	TDP1 cell CPT inconclusive, DT40 TDP1 no CPT inconclusive (no result: ClpP mod)
